SENP7 inh – blocks the human protease SENP7; Q9BQF6; recombinant SENP7, Z-RLRGG-aminoluciferin luminescence, 40 min; inhibition, % at 5 µM; 1.5% of 330,000 active; AID 434973;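 active = inhibition above about 50% at the single test dose, limit read from the data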;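 note: plate controls were DMSO with enzyme for no effect and no enzyme buffer wells for full effect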
Target sequence (Q9BQF6 706-1050 limits assumed): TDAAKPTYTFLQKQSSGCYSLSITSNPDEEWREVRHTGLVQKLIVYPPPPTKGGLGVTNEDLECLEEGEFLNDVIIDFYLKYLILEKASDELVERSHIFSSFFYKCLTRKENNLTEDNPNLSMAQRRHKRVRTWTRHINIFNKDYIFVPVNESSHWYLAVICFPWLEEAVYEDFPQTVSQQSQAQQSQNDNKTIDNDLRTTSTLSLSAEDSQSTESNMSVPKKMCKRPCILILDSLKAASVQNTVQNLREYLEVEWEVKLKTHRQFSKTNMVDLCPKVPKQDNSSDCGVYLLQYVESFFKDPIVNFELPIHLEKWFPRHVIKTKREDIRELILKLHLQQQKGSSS
SENP6 inh – inhibitors of human SENP6 protease; Q9GZR1; Recombinant SENP6 catalytic domain, aminoluciferin luminescence; inhibition, % at 10 µM; 1.8% of 330,000 active;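 active = inhibition above about 50% at the single tested dose, limit read from the data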;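 note: plate controls were DMSO wells with enzyme for no effect and DMSO wells lacking enzyme for full effect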
SENP8 block-1 – inhibitors of human SENP8 protease; Q96LD8; purified SENP8, Z-RLRGG-aminoluciferin cleavage, luminescence; inhibition, % at 10 µM; 1.2% of 330,000 active; AID 2540; in the data active = inhibition above about 50%
Target sequence (Q96LD8 whole entry, looked up): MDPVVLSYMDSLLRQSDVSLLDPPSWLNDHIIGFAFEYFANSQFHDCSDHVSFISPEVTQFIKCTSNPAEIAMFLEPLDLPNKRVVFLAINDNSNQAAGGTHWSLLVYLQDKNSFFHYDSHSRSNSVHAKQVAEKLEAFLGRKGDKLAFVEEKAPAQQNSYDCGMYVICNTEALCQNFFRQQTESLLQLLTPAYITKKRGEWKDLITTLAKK
SENP8 block-2 – blocks human SENP8 cleavage of Nedd8 substrate; recombinant SENP8, Nedd8 substrate fluorescence; inhibition, % at 20 µM; 0.64% of 360,000 active; in the data active = inhibition mostly above about 40%, no sharp cut-off; inactive = mostly below about 27%
HSP90 inh – blocks HSP90-mediated luciferase refolding in reticulocyte lysate; Rabbit reticulocyte lysate, luciferase refolding luminescence, 3 h; inhibition, % at 5.6 µM; 0.91% of 290,000 active; AID 1789;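 active = inhibition above the screen-wide mean plus 3 SD, computed separately per campaign, cut at about 16% in these data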;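 note: 0% = DMSO wells and 100% = 60 µM geldanamycin wells; inhibitors lower the luminescence because luciferase stays unfolded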
LGR2 inh – blocks bursicon-induced cAMP signaling via Drosophila LGR2. HEK293 LGR2, CRE-luciferase, bursicon-stimulated, 4 h. inhibition, % at 9.99 µM. 0.35% of 380,000 active;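 active = drop in luminescence signal, shown as inhibition above about 50% in the replicate tests, limit read from the data, passing the limit was not always enough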;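 note: agonist challenge used bursicon conditioned medium at about half maximal strength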
HSP90 inh confirm – confirmation of HSP90 inhibitors. 64% of 2,300 active. rabbit reticulocyte lysate, luciferase refolding luminescence, 3 h. shares compounds with HSP90 inh. inhibition, % at 5.9 µM; in the data active = inhibition above about 18%;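 note: 0% = vehicle wells and 100% = reference inhibitor wells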
luciferase ctr – counter-screen for HSP90 inhibitors: inhibitors of firefly luciferase; shares compounds with HSP90 inh; purified native firefly luciferase, luminescence; inhibition, % at 5.9 µM; 48% of 2,300 active;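 active = inhibition above the mean inhibition of all tested sample wells plus 3 SD, cut at about 10% in these data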;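 note: 0% = DMSO with luciferase and 100% = wells lacking luciferase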
SENP8 conf – human SENP8 inhibition, confirmed; shares compounds with SENP7 inh; Recombinant SENP8, Z-RLRGG-aminoluciferin luminescence, 60 min; inhibition, % at 12.5 µM; 40% of 6,200 active; AID 488912;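 active = mean inhibition across replicates above about 50%, limit read from the data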
SENP6 conf – confirmation of human SENP6 protease inhibitors | shares compounds with SENP7 inh | recombinant SENP6, Z-RLRGG-aminoluciferin luminescence | inhibition, % at 12.5 µM | 58% of 6,200 active
SENP7 conf – confirmation of human SENP7 protease inhibitors. shares compounds with SENP7 inh. recombinant SENP7, Z-RLRGG-aminoluciferin luminescence, 40 min. inhibition, % at 12.5 µM. 69% of 6,200 active. AID 488917
Casp3 select – selectivity test for SENP inhibitors: human caspase-3 inhibition; shares compounds with SENP7 inh; purified caspase-3, Z-DEVD-aminoluciferin luminescence, 60 min; inhibition, % at 12.5 µM; 60% of 6,200 active; AID 488918;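 active = mean inhibition above about 50%, limit read from the data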;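 note: plate controls were enzyme with DMSO for no effect and wells without caspase-3 for full effect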
SENP luc ctr – counter-screen for SENP inhibitors: luminescence interference; AID 488919; Pre-incubated SENP8/Z-RLRGG-aminoluciferin, luciferase luminescence interference; 39% of 6,200 active; shares compounds with SENP7 inh; inhibition, % at 12.5 µM;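 active = mean inhibition above about 50% when retested at one dose, limit read from the data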;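 note: plate controls were DMSO wells with completed reaction for no effect and substrate without enzyme for full effect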
* marks the source's active call; other numbers are inactive results; ? = inconclusive; · = no result given. Rows were chosen to be rich in hits. Some 2.3% of all compounds tested hit in one or more screens of this group.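 Rule for the calls, unless noted: active = mean inhibition above about 50% in the one-dose retest (limit read from the data); inactive = the rest.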

SMILES | SENP7 inh | SENP6 inh | SENP8 block-1 | SENP8 block-2 | HSP90 inh | LGR2 inh | HSP90 inh confirm | luciferase ctr | SENP8 conf | SENP6 conf | SENP7 conf | Casp3 select | SENP luc ctr
O=C(Nc1cccc(NC(=O)c2ccc3c(c2)OCO3)c1)c1ccccc1 | 42.5 | -6.4 | 31.0 | -8.5 | -0.6 | -18.5 | · | · | · | · | · | · | ·
N/C(=N\OC(=O)c1ccc([N+](=O)[O-])cc1Cl)c1ccccn1 | 95.4* | 95.5* | 90.7* | 31.5 | 66.5* | 94.7* | 60.6* | 89.7* | 82.5* | 96.1* | 102.5* | 97.4* | 17.0
CCc1ccc2oc(-c3ccc(OC)cc3)cc(=Nc3cccc(C(=O)O)c3)c2c1 | 96.9* | -1.0 | 85.8* | -436.9 | 24.4* | 84.0* | 9.5 | 3.1 | 82.7* | 84.7* | 95.0* | 79.4* | 63.0*
O=C(Nc1ccc2c(c1)OCCO2)c1ccccn1 | 89.0* | 88.5* | 82.1* | 2.4 | 24.8* | 76.8* | 66.6* | 52.6* | 89.4* | 89.2* | 100.0* | 96.8* | 92.1*
Cn1ccnc1Sc1cc(Cl)ccc1[N+](=O)[O-] | -9.9 | -19.5 | -3.2 | 15.3 | 4.2 | 20.1 | · | · | · | · | · | · | ·
N#CCSc1nnc(-c2sc3ccccc3c2Cl)o1 | -7.5 | -2.4 | -13.3 | -22.8 | 1.1 | -29.1 | · | · | · | · | · | · | ·
CC(C)(C)C(=O)Nc1ccc(N=Nc2ccccc2)cc1 | 63.7* | -1.2 | 40.9 | 28.9 | 70.5* | 72.2* | 79.2* | 73.5* | 40.3 | 60.8* | 91.0* | 59.3* | 28.4
CO[C@@H]1CN(C)C(=O)c2ccc(NC(=O)c3ccc(Oc4ccccc4)cc3)cc2OC[C@@H](C)N(C(C)=O)C[C@H]1C | · | · | · | · | · | -9.3 | · | · | · | · | · | · | ·
Cc1ccc(C(=O)Oc2oc(-c3ccccc3)nc2C=Nc2ccc(N(C)C)cc2)cc1 | -15.0 | -19.3 | -13.4 | 2.9 | 8.9 | 0.9 | · | · | · | · | · | · | ·
c1ccc(-c2csc(Nc3cccnc3)n2)nc1 | -8.2 | -6.6 | -7.4 | -13.9 | -3.4 | · | · | · | · | · | · | · | ·
COc1ccc(NC(=O)COC(=O)C2CCCCC2)c([N+](=O)[O-])c1 | 1.7 | -10.0 | -0.8 | 12.0 | -2.9 | 12.8 | · | · | · | · | · | · | ·
Cc1ccc(-c2cc(C(=O)N3CCOCC3)no2)cc1 | 58.1* | 60.9* | 45.3 | 9.8 | 62.0* | 62.7* | 68.4* | 56.7* | 52.8* | 49.7 | 82.3* | 81.2* | 55.2*
Cc1ccccc1-n1nc2c(c1NC(=O)c1cccs1)CS(=O)(=O)C2 | -0.1 | 17.9 | 7.0 | 9.0 | 0.5 | 1.8 | · | · | · | · | · | · | ·
O=C(N/N=C/c1ccc2c(c1)OCO2)c1ccccn1 | 91.7* | 79.6* | 70.1* | -86.6 | 27.6* | ? | 56.9* | 35.8* | 4.4 | 67.6* | 90.0* | 84.7* | 32.9
Cc1c(N=Cc2nc3ccccc3n2C)c(=O)n(-c2ccccc2)n1C | 83.4* | 45.8 | 51.5* | 26.1 | 31.6* | -16.5 | 37.4* | 26.0* | 58.4* | 79.8* | 99.1* | 96.9* | 12.4
Clc1ccc(-c2nnc(NC3=NCCCCC3)o2)cc1 | 88.0* | 72.9* | 79.6* | 29.0 | 45.2* | · | 71.2* | 67.9* | -24.0 | 10.9 | 57.3* | 47.3 | 12.5
COc1cccc(C(=O)O/N=C(\N)c2ccccn2)c1OC | 72.9* | 76.2* | 58.5* | 16.7 | 53.0* | 69.5* | 64.1* | 71.8* | 69.0* | 68.3* | 92.2* | 92.5* | 79.1*
C[C@@H]1CCCCO[C@@H](CN(C)C)[C@H](C)CN([C@H](C)CO)C(=O)c2cc(NC(=O)Nc3ccccc3)ccc2O1 | · | · | · | · | · | 8.9 | · | · | · | · | · | · | ·

Screening results: PubChem BioAssay, several laboratories
